# In PubChem BioAssay:
# How the values were obtained:
# [1] = tested on: Human papillomavirus type 1a protein E7 (residues 44-93); experiment: small molecules binding HPV E7 44-93 – biochemical, small-molecule microarray, residues 44-93, 635 nm fluorescence, primary screen (AID 1108); conditions: fluorescence 635 nm, higher = more signal;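 note: E7 fragment applied at 1 µg/mL in TBST for 1 h at 4 C; score combines spot fluorescence with its signal to noise ratio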
# [2] = hepatitis C replication reporter changes, two-sided – Huh7 cells, luciferase reporter, HCV replication inhibitor project, primary screen (AID 1109); conditions: Huh7 HCV replicon luciferase reporter, 48 h; higher = more signal;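 note: huh7 hepatoma cells harbouring a luciferase neomycin HCV replicon reporter; luciferase luminescence as measure of HCV replicon replication; test concentration not given here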
# [3] = molecular target: Left-right determination factor 2 (Homo sapiens) (UniProt O00292); experiment: small molecules binding LEFTY2 protein – biochemical, small-molecule microarray, 635 nm fluorescence scan, primary screen (AID 1110); conditions: higher = more signal
# Left-right determination factor 2 (Homo sapiens), sequence (O00292 whole entry, looked up): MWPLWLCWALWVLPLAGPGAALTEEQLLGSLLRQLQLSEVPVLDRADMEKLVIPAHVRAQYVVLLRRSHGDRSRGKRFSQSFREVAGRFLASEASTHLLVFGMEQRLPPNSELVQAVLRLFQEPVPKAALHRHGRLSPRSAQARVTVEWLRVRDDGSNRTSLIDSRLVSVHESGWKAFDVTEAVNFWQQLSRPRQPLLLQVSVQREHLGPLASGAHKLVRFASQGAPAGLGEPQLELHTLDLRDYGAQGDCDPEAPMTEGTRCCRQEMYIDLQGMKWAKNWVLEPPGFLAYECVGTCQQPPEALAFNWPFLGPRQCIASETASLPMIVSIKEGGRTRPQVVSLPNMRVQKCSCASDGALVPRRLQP
# [4] = molecular target: Calmodulin-1 (Homo sapiens) (UniProt P0DP23); experiment: small molecules binding calmodulin-1 with EGTA – biochemical, small-molecule microarray, Cy5-labelled CALM1, profiling panel (AID 1111); conditions: Cy5-CALM1 binding fluorescence, higher = more signal;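 note: labelled calmodulin applied in Tris saline Tween buffer holding calcium plus EGTA and DTT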
# [5] = molecular target: Calmodulin-1 (Homo sapiens) (UniProt P0DP23); experiment: small molecules binding Ca-loaded calmodulin-1 – biochemical, small-molecule microarray, Cy5-labelled CALM1, plus calcium, artefact control for SMM control-protein annotation, profiling panel (AID 1112); conditions: Cy5-CALM1 binding fluorescence, higher = more signal;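 note: score merges spot fluorescence with signal to noise from triplicate slides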
# [6] = probe aWnt5a binding to arrayed compounds – biochemical, biotinylated probe, 635/667 nm fluorescence, primary screen (AID 1113); conditions: small-molecule microarray, higher = more signal;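 note: score merges 667 nm fluorescence intensity with signal-to-noise per printed feature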
# [7] = probe aShh binding to arrayed compounds – biochemical, biotinylated probe, 635/667 nm fluorescence, primary screen (AID 1114); conditions: small-molecule microarray, higher = more signal;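 note: probe is biotin-labelled aShh protein from a stem cell growth factor screen; measures binding of labelled protein to compounds printed on the slide; score merges feature fluorescence at 667 nm with signal-to-noise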
# [8] = probe aNog binding to arrayed compounds – biochemical, biotinylated probe, 635/667 nm fluorescence, primary screen (AID 1115); conditions: small-molecule microarray, higher = more signal;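 note: probe is biotinylated aNog protein used at 0.15 µg/mL for 1 h at 4 C; z-score combines 667 nm fluorescence of each spot with its signal to noise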
# [9] = molecular target: Torsin-1A-interacting protein 1 (Homo sapiens) (UniProt Q5JTV8); experiment: compound microarray binding of lysate hLAP1 – cell lysate, small-molecule microarray, COS7 lysate, 635/667 nm fluorescence, primary screen (AID 1116); conditions: 635 nm fluorescence, higher = more signal
# Torsin-1A-interacting protein 1 (Homo sapiens), sequence (Q5JTV8 whole entry, looked up): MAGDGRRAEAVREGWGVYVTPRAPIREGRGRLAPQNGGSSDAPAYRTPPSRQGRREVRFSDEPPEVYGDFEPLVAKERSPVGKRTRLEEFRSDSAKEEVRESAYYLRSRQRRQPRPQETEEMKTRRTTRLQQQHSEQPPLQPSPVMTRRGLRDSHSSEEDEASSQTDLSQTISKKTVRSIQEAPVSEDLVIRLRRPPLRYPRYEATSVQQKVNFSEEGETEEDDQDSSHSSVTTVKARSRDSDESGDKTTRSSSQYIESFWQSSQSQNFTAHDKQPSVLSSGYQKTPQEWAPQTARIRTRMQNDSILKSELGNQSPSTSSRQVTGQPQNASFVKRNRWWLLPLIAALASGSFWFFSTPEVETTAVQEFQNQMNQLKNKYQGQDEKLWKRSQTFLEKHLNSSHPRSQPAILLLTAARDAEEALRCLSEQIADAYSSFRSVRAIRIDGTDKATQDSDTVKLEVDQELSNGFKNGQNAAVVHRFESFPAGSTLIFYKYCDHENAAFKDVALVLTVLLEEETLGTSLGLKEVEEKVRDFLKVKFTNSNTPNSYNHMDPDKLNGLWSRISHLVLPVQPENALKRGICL
# [10] = molecular target: Alpha-bungarotoxin (Bungarus multicinctus) (UniProt P60615); experiment: compounds binding labelled alpha-BTX control protein – biochemical, small-molecule microarray, Alexa647 label, 635/667 nm fluorescence, artefact control for SMM control protein annotation, profiling panel (AID 1117); conditions: alpha-BTX-A647 binding fluorescence, higher = more signal
# Alpha-bungarotoxin (Bungarus multicinctus), sequence (P60615 whole entry, looked up): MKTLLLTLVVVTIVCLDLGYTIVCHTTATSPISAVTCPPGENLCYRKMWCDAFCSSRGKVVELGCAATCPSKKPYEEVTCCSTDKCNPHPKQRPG
Structure (SMILES),composite z-score [1],z-score [2],composite z-score [3],composite z-score [4],composite z-score [5],composite z-score [6],composite z-score [7],composite z-score [8],composite z-score [9],composite z-score [10]
O=C1[C@H]2C=C(Br)[C@H](C[C@@H]2OCCCCCCO)[C@@]12CO2,-1.01,-3.2,-0.057,-0.714,-1.44,-0.006,-0.106,-0.234,0.0589,-1.17
COc1ccc([Si](C)(C)[C@@H]2[C@@H](CCn3cc([C@H](O)c4ccccc4)nn3)O[C@]3(C(=O)N(Cc4cccc(N5CCC5=O)c4)c4ccccc43)[C@H]2C)cc1,-0.206,-2.78,0.187,-0.15,-0.263,-0.0919,-0.0035,-0.0211,0.392,0.0808
C=CC[C@@]1(C(=O)N2CCCCC2)N=C(c2ccc(OCCCO)cc2)O[C@@H]1c1ccccc1CN=[N+]=[N-],1.48,-2.39,0.0868,1.75,0.797,0.104,0.57,1.18,1.76,2.05
O=C(O)C1N=C(c2ccc(OCCCO)cc2)N(c2ccccc2)O1 (stereo not given),1.13,-0.643,0.509,0.37,-0.218,-0.0478,-0.0769,-0.402,0.435,0.447
COCCCNC(=O)[C@@]1(Sc2ccc(C)cc2)CC(=O)N(Cc2ccccc2Cl)[C@@H]1c1ccc(CO)cc1,1.36,-1.75,0.585,0.532,-0.184,0.0706,0.275,-0.205,0.566,1.25
CC(C)[Si](C#CCCCC#N)(Oc1ccccc1Br)C(C)C,0.845,-0.071,0.0224,-0.154,-0.159,-0.0512,-0.0553,-0.213,0.528,0.453
C[N+](C)(C)CCCC[C@@H]1NC(=O)[C@@H]2C[C@H](C(=O)NCCCCCCNC(=O)CS)[C@H](c3ccc(O)cc3)N2C1=O,-0.421,0.164,-0.638,-0.4,-0.281,-0.237,-0.304,-0.0721,0.958,1.33
CC(C)[Si](C#CCCCC#N)(O[C@H](c1ccccc1)c1cn(Cc2cccc(Cl)c2)nn1)C(C)C,1.31,-1.7,0.634,-0.412,-0.745,-0.0977,-0.0553,-0.467,0.423,-0.0534
[N-]=[N+]=NCc1ccccc1[C@@H]1OC(c2ccc(OCCCO)cc2)=N[C@]1(CCS(=O)(=O)c1ccccc1)C(N)=O,1.5,1.35,0.767,0.731,0.242,0.164,0.5,0.769,1.81,2.19
CCOC(=O)C[C@H]1[C@H](OC(=O)c2ccc(C(=O)c3ccccc3)cc2)[C@@H](NC(=O)c2ccccc2)c2cc(OCCCO)ccc2N1C(=O)c1ccccc1,1.09,-1.33,0.224,0.461,0.168,0.0102,-0.0769,-0.234,0.63,0.872
O=C(NCc1ccccc1)[C@@H]1c2ccccc2C(=O)N(C2Cc3ccccc3C2)[C@H]1c1ccc(CO)cc1,-0.146,-0.51,-0.322,0.158,0.229,-0.101,0.194,1.13,0.628,1.22
C=C(C(=O)CC[C@H](OC(C)=O)c1ccccc1OCCO)C(C)C,-0.949,-4.51,-0.343,-0.296,-1.33,-0.119,-0.352,-0.124,4.35,-0.423
CCOC(=O)C1=CC[C@@H](c2ccccc2)N(S(=O)(=O)c2ccc(C)cc2)[C@H]1c1ccc(CC)cc1,1.4,-1.8,0.353,1.21,0.511,-0.0384,-0.264,0.733,0.331,0.569
[N-]=[N+]=NCc1ccccc1[C@@H]1OC(c2ccc(OCCCO)cc2)=N[C@]1(CCS(=O)(=O)c1ccccc1)C(=O)N1CCOCC1,1.41,-1.82,-0.141,1.72,0.443,0.0357,0.0381,0.113,2,2.04
CCCNC(=O)[C@@]1(Sc2ccc(C)cc2)CC(=O)N(Cc2ccccc2C(F)(F)F)[C@@H]1c1ccc(CO)cc1I,1.38,-1.91,-0.0375,-0.214,-0.611,-0.0519,0.0639,0.134,0.332,1.62
CCCC[C@H]1C[C@@H]1[C@@H]1N(P(=O)(c2ccccc2)c2ccccc2)C[C@@](O)(c2ccccc2)CC12CC2,0.713,-2.71,-1.06,1.96,1.03,0.145,0.149,-0.753,0.727,0.217
